Only some compounds are listed: those with a hit (about 2.6% of all), similar ones and a draw of the others.
PRMT1 inh: PRMT1 methyltransferase inhibitors, primary screen, biochemical, fluorescence polarization | Protein arginine N-methyltransferase 1 (Homo sapiens), Q99873 | recombinant PRMT1, activity-based probe fluorescence polarization | inhibition, % at 2.79 µM | 370,000 compounds, 1.3% hits;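 active = inhibition above about 21% made by adding two undisclosed values, limit read from the data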
TLR4 MyD88 comp: inhibitors of TLR4-MyD88 association in cells, primary screen, cell-based, HeLa CL3-4, BLA complementation, FRET ratio. Toll-like receptor 4 (Homo sapiens) + Myeloid differentiation primary response protein …. HeLa CL3-4 TLR4/MyD88 BLA complementation. inhibition, % at 8.4 µM. 200,000 compounds, 0.18% hits. AID 861, 2007; in the data active = inhibition above about 25%;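 also: 0% = vehicle and 100% = reference inhibitor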
NOD2 RIPK2 PPI: NOD2-RIPK2 binding disruptors in cells, primary screen, fluorescence, CHO cells, BLA complementation. Receptor-interacting serine/threonine-protein kinase 2 (Homo sapiens), O43353. CCF4 ratio. inhibition, % at 4.98 µM. 360,000 compounds, 0.38% hits. AID 624267, 2012; in the data active = inhibition above about 21%;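 also: 0% = vehicle only and 100% = reference blocker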
Target sequence (O43353 whole entry, looked up): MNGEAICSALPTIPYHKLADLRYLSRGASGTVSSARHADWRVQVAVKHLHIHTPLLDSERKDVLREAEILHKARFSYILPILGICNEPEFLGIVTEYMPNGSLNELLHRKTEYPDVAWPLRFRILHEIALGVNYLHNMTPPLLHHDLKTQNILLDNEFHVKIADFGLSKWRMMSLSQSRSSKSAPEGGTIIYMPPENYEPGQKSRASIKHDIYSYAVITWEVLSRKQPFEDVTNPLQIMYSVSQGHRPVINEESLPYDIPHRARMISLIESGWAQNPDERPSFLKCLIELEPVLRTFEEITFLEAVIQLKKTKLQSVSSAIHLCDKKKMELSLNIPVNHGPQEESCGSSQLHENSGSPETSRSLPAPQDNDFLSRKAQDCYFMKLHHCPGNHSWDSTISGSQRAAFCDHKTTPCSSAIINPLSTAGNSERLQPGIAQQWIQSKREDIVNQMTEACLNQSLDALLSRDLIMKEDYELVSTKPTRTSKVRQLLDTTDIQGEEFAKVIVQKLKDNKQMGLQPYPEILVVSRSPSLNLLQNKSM
Granule exo inh: LAMP-1 surface exposure blockers, TALL-104 cells – cell-based, flow cytometry, MLPCN library, primary screen | TALL-104 LAMP-1 surface exposure; cells stimulated with thapsigargin and PMA | inhibition, % at 10 µM | 360,000 compounds, 0.66% hits | AID 651702, 2012;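 active = inhibition above about 55%, limit read from the data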
ABHD5 PLIN5 PPI: ABHD5-PLIN5 interaction inhibitors, primary screen, cell lysate, split luciferase complementation, luminescence; Perilipin-5 (Homo sapiens) + 1-acylglycerol-3-phosphate O-acyltransferase ABHD5 (Homo …; 360,000 compounds, 0.78% hits; inhibition, % at 4 µM; AID 602281, 2012; Split G. princeps luciferase complementation, 4 h;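 active = inhibition above the mean inhibition across every tested compound plus 3 SD, cut at about 22% in these data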;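 also: 0% = DMSO only wells and the 100% control is not disclosed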
TLR9-MyD88 inh: inhibitors of TLR9-MyD88 association in cells, primary screen, cell-based, CHO, BLA complementation, fluorescence. Toll-like receptor 9 (Homo sapiens) + Myeloid differentiation primary response protein …. 340,000 compounds, 0.21% hits. AID 504734, 2011. CCF4 FRET ratio. inhibition, % at 4.98 µM;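 active = inhibition above the mean over all tested compounds plus 3 SD, cut at about 21% in these data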;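 also: 0% = DMSO only wells and 100% = clavulanate BLA inhibitor control wells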
TLR4 MyD88 cnf: TLR4-MyD88 association inhibitors, retest, confirmation, cell-based, HeLa CL3-4, BLA complementation, FRET ratio; CCF4 FRET ratio; shares compounds with TLR4 MyD88 comp; 350 compounds, 50% hits; inhibition, % at 8.4 µM; AID 941, 2007;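 active = mean inhibition across three repeat runs above about 25% carried over from the earlier screen, limit read from the data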;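 also: plate controls were DMSO only for no effect and clavulanic acid blocking BLA at full dose for full effect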
BLA inh HeLa: beta-lactamase inhibition flagged in TLR4-MyD88 counter-screen; shares compounds with TLR4 MyD88 comp; HeLa BLA reporter, CCF4 FRET ratio; inhibition, % at 8.4 µM; 350 compounds, 63% hits; AID 1237;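 active = mean inhibition over three repeats above about 26% taken from the earlier screen, limit read from the data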;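 also: HeLa cells stably expressing beta-lactamase reporter as counterscreen for TLR4-MyD88 inhibitors; 0% = DMSO and 100% = clavulanic acid full inhibition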
TLR9-MyD88 conf: TLR9-MyD88 association inhibitors, retest, confirmation, cell-based, CHO, BLA complementation, fluorescence, triplicate. AID 540250, 2011. 680 compounds, 51% hits. inhibition, % at 4.98 µM. CCF4 FRET ratio. shares compounds with TLR9-MyD88 inh;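 active = mean inhibition across three repeats above about 21% taken from the earlier screen, limit read from the data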;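 also: blue over green emission ratio reports constitutive TLR9 MyD88 association via BLA complementation; 0% = DMSO vehicle wells and 100% = clavulanate BLA inhibitor wells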
BLA counter-1: beta-lactamase reporter inhibitors in CHO cells, artefact control for TLR9-MyD88 binding inhibitor project, cell-based, fluorescence. shares compounds with TLR9-MyD88 inh. CHO-BLA cells, CCF4 FRET ratio, BLA reporter. inhibition, % at 4.98 µM. 680 compounds, 7% hits. AID 540251, 2011;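 active = mean inhibition above a 50% cutoff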;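 also: counterscreen of TLR9-MyD88 hits on CMV-driven BLA in CHO-K1 cells; 0% = DMSO alone and 100% = clavulanate blocking BLA; higher means less blue over green ratio so more BLA blockade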
TLR9 CHO cytotox: CHO cell viability loss – luminescence, single concentration, cytotoxicity control for TLR9-MyD88 binding inhibitor project | inhibition, % at 4.98 µM | 680 compounds, 39% hits | TLR9-MyD88 CHO cells cytotoxicity | shares compounds with TLR9-MyD88 inh; in the data active = inhibition above about 11%
NOD2-RIPK2 conf: NOD2-RIPK2 binding disruptors, retest, confirmation, fluorescence, CHO cells, BLA complementation, triplicate. shares compounds with NOD2 RIPK2 PPI. CCF4 FRET. inhibition, % at 4.98 µM. 1,200 compounds, 70% hits. AID 624370, 2012;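 active = mean inhibition across replicates above a set limit taken from the earlier primary screen, cut at about 21% in these data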;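 also: 0% = DMSO-only wells and the high end = clavulanate BLA-blocked wells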
BLA counter-2: hits BLA reporter in NOD2-RIPK2 inhibitor counterscreen; shares compounds with NOD2 RIPK2 PPI; 1,200 compounds, 57% hits; CHO BLA reporter, CCF4 FRET ratio; inhibition, % at 4.98 µM; AID 624371;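 active = mean inhibition above the low-control mean inhibition plus three low-control SD, cut at about 11% in these data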;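 also: 0% = DMSO only wells and 100% = clavulanate high control wells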
Exocytosis CP01: inhibitors of lytic granule exocytosis, confirmation, TALL-104 cells, flow cytometry, Cherry Pick01; shares compounds with Granule exo inh; 1,500 compounds, 11% hits; LAMP-1 externalization; stimulated with PMA plus thapsigargin; inhibition, % at 10 µM; in the data active = inhibition above about 60%;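 also: 0% = stimulated vehicle wells and 100% = unstimulated wells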
PRMT1 inh conf: PRMT1 methyltransferase inhibitors, confirmation, biochemical, fluorescence polarization, triplicate; shares compounds with PRMT1 inh; recombinant His-PRMT1, activity-based probe fluorescence polarization; inhibition, % at 2.79 µM; 3,300 compounds, 42% hits;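 active = mean inhibition across replicates above the hit cutoff derived for the earlier primary screen, cut at about 22% in these data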
* hit, by the source's call; . = not tested or not shown.

SMILES	PRMT1 inh	TLR4 MyD88 comp	NOD2 RIPK2 PPI	Granule exo inh	ABHD5 PLIN5 PPI	TLR9-MyD88 inh	TLR4 MyD88 cnf	BLA inh HeLa	TLR9-MyD88 conf	BLA counter-1	TLR9 CHO cytotox	NOD2-RIPK2 conf	BLA counter-2	others
COc1ccc(CNC(=O)c2ccc(Cn3nc(C)cc3C)o2)cc1	3	.	-3	-3	7	-6	.	.	.	.	.	.	.
Nc1[nH]c(C(=O)c2ccc(Br)cc2)c(-c2c(F)cccc2F)c1C(=O)NCCc1c[nH]c2ccccc12	0	.	.	.	.	.	.	.	.	.	.	.	.
O=S(=O)(c1ccc(NC(=S)N/N=C/c2c3ccccc3cc3ccccc23)cc1)N1CCOCC1	1	39*	22*	2	-11	4	19	43*	.	.	.	49*	53*
COc1ncnc2c1ncn2CCCN(C)Cc1ccco1	3	.	-4	6	-1	-4	.	.	.	.	.	.	.
N#Cc1sc2nc(-c3ccccc3)cc(-c3ccco3)c2c1N	3	40*	13	3	-19	22*	26*	53*	28*	25	-1	.	.
CC(=O)c1sc2nc(-c3cccs3)cc(C(F)(F)F)c2c1N	31*	30*	-2	30	-16	8	13	25	.	.	.	.	.	PRMT1 inh conf=20
CCN(CC)c1ccc2c(c1)oc(=O)c1c(Cl)cc(=O)oc12	.	80*	62*	41	14	50*	87*	109*	51*	74*	73*	89*	84*
CC12CCC(C(NC(=S)NN)C1=O)C2(C)C (configuration not stated)	0	.	-7	-5	-14	-9	.	.	.	.	.	.	.
CCC(=O)c1ccc(/C=C/c2nc3ccccc3n2C)o1	14	50*	58*	0	2	43*	47*	65*	31*	39	1	63*	64*
Cc1cc(/C=C2\Sc3ccccc3N2C)cc(C)[n+]1CC1CCCO1 (configuration not stated)	100*	36*	0	54	-3	.	23	41*	.	.	.	.	.	PRMT1 inh conf=-1
Cc1nn(C)c(C)c1N1C(=O)c2cccc3c(Br)ccc(c23)C1=O	57*	66*	56*	0	0	48*	52*	92*	29*	33	6	51*	42*	PRMT1 inh conf=0
Clc1ncnc2c1oc1ccccc12	1	33*	-11	72*	-1	-9	37*	15	.	.	.	.	.	Exocytosis CP01=-4
N#C/C(=C\c1cn(Cc2ccc(F)cc2)c2ccccc12)C(=O)NCc1ccco1	0	63*	31*	1	6	78*	73*	100*	.	.	.	82*	85*
COc1cc(Nc2cc(C)n(-c3cc(OC)cc(OC)c3)c(=O)c2)cc(OC)c1	1	.	.	.	.	.	.	.	.	.	.	.	.
CCS(=O)(=O)c1ncc(Cl)c(C(=O)Nc2ccc(S(=O)(=O)N3CCCC(C)C3)cc2)n1 (configuration not stated)	4	.	14	14	13	2	.	.	.	.	.	.	.
Cc1ccc(C2=C(O)c3ccccc3C(=O)C2=O)cc1	-1	.	-4	16	12	-4	.	.	.	.	.	.	.
COC(=O)[C@]12C[C@H](CC(=O)N3CCC(c4ccccc4)CC3)C(=O)N(CCc3ccc(OC)c(OC)c3)C1=C[C@H](C(C)(C)C)O[C@@H]2C	-1	.	.	.	.	.	.	.	.	.	.	.	.
Nc1ccc(/C=C/C(=O)c2cccs2)cc1	-1	25*	30*	-2	13	23*	17	37*	9	11	-3	40*	34*
CCN1CCN(c2ccc(NC(=O)c3ccc([N+](=O)[O-])o3)cc2Cl)CC1	-1	30*	31*	3	0	12	20	5	.	.	.	25*	16*
Cc1cc(C)n2c(=O)c3ccc(Cl)cc3nc2c1C#N	-2	1	-6	-2	2	0	.	.	.	.	.	.	.
N#Cc1ccc(/C=C\c2nccc3c2[nH]c2ccccc23)cc1	-1	33*	26*	72*	2	21*	18	54*	18	36	13*	37*	56*
CCCCOC(=O)Cn1c(=O)n(CC(=O)OCCCC)c2ccccc21	-4	-5	0	-1	-5	1	.	.	.	.	.	.	.
Cc1cc(Cl)n2c(nc3cc(F)c(F)cc32)c1C#N	5	75*	63*	10	6	71*	72*	86*	66*	54*	101*	90*	82*

Compound activity from PubChem.
